About 3,000 (1%) of roughly 290,000 compounds were called active. Rule as the data show it: active = inhibition mostly above about 36% (no sharp cut-off); inactive = mostly below about 34%. For the sample, actives were picked, then their nearest neighbours and some compounds at random.

The nature of this experiment: inhibition of NOD1-driven NF-kB reporter – cell-based, luminescence, uHTS, primary screen (AID 1578).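 Also: HEK-293T reporter cells stimulated with the NOD1 agonist gamma-tri-DAP.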 As to conditions: NOD1-driven NF-kB luciferase reporter cells, at 4 µM, stronger effect = higher value.
By inhibition is commonly meant the change of the read-out against control, counted positive when it falls. Take `CC1Cc2ccccc2N1C(=O)CSc1nnc2c(n1)[nH]c1ccccc12` (stereo not given): the inhibition was -0.9% (inactive).
Regarding `COP(=O)(OC)C(Nc1ccc(Cl)cc1)c1ccccc1` (stereo not given), the inhibition was -7.2% (inactive).
The figure for `Cc1occc1C(=O)Nc1ccc2c(c1)OCCO2` is -15% (inactive).
`Nc1ccc(NC2C[C@@H](C(=O)O)NC2=O)cc1` (stereo not given in full): the inhibition was -25.3% (inactive).
In the case of `Cc1cc(C)c2c(C)nn(-c3ccccc3)c2n1` it was -3.5% (inactive).
The figure for `COc1ccc(-n2c(-c3ccc(Br)cc3)c[n+]3c2CCc2ccccc2-3)cc1` is 13.3% (inactive).
For `Cc1cccc(C)c1OCc1cc(C(=O)N2CCC(c3ccncc3)CC2)no1`, the inhibition was 6.6% (inactive).
In the case of `O=C(CCl)Nc1ccc(-c2ccccc2)cc1`, the inhibition is 78.6% (active).
In the case of `COc1cc(SC)ccc1C(=O)Nc1nc(C)cs1` it was 91.9% (active); in that of `Cc1cc2oc(=O)cc(Cn3ncc(Cl)c(Cl)c3=O)c2cc1Cl`, 56.2% (active).
Turning to `c1ccc(-c2ccc(-c3ccccn3)nn2)nc1`, the inhibition was 27.1% (inactive).
On to `Cc1nn(CC(=O)c2ccc(Cl)s2)c(C)c1[N+](=O)[O-]`, for which the inhibition was -20.3% (inactive).
Regarding `COc1cccc2cc(-c3cc(=O)oc4ccc(OCC(C)=O)cc34)oc12`, the inhibition is 39% (inactive).
The figure for `COc1cccc(NC(=O)C2COc3ccccc3O2)c1` (stereo not given) is 104% (active); for `CN(CCc1ccccn1)C1CCCN(S(=O)(=O)c2ccccc2)C1` (stereo not given) it is -25.2% (inactive).
The figure for `CCCn1c(=O)c(C(=O)NNC(=O)c2ccc(Cl)cc2Cl)c(O)c2ccccc21` is -6.2% (inactive); for `Cc1cc(C(=O)NCCc2ccccc2)c2cc(F)ccc2n1` it is 1.9% (inactive); for `O=[N+]([O-])c1ccc(N2CCN(Cc3cccc([N+](=O)[O-])c3)CC2)cc1` it is 11.9% (inactive).
In the case of `COc1ccc(/C=N/Nc2ncccc2[N+](=O)[O-])c(OC)c1` it was -42.4% (inactive).
For `CCOC(=O)C(=Cc1ccc(Br)cc1)C(=O)OCC`, the inhibition was 36.2% (active).
The figure for `O=C(NCCc1ccccc1)C(c1cccs1)N(C(=O)c1csnn1)C1CC1` (stereo not given) is -15.8% (inactive).
As for `O=C(Nc1nnc(C2CC2)s1)c1ccc(Cl)c(S(=O)(=O)N2CCc3ccccc3C2)c1`, the inhibition is 59% (inactive).
`CCCCCN(C(=O)NC(=O)NC(C)CC)S(C)(=O)=O` (stereo not given): the inhibition is -3.8% (inactive).
The figure for `COc1ccc(-n2c(Cn3nnc4ccccc43)n[nH]c2=S)cc1` is 12% (inactive); for `c1ccc(-n2c(SCC3CCCCO3)nnc2-c2cnccn2)cc1` (stereo not given) it is 11.8% (inactive); for `CCCC(=O)Nc1ccccc1NC(=O)c1ccc(OCC)cc1` it is 2.3% (inactive).
With `OC1CCCN(CC(O)c2ccccc2)C1` (stereo not given), the inhibition was -32.3% (inactive).
For the compound `Cc1ccc(S(=O)(=O)CC(=O)Nc2cc(C)on2)cc1`, the inhibition was 24.4% (inactive).
The figure for `CCCC(=O)Nc1nc2nc(C)cc(=O)n2[nH]1` is -2.3% (inactive); for `O=C(c1ccc(CSc2ccc(Cl)cc2)cc1)N1CCCC1` it is -3.6% (inactive).
`CCOc1cccc(NC(=O)C2CC(=O)N(C)C(=Nc3cccc(F)c3)S2)c1` (stereo not given): the inhibition was 73.6% (active).
The figure for `Cc1c(C)c2ccc(O[C@@H]3O[C@H](CO)[C@H](O)[C@H](O)[C@H]3O)cc2oc1=O` is -1% (inactive).
The figure for `FC(F)(F)c1cc(Oc2ccc(Cl)cc2)ncc1-c1nnc(-c2ccc(Cl)cc2)o1` is -6.5% (inactive).
In the case of `COc1ccc(C2CC(c3cccs3)=NN2c2nc(-c3ccccc3)cs2)cc1OC` (stereo not given) it was -16.1% (inactive).
Consider `Cc1ccccc1CC(=O)NC1CCCc2ccccc21` (stereo not given), for which the inhibition is 58.1% (inactive).
In the case of `O=S(=O)(CCSc1ccccn1)c1nc2ccccc2s1` it was 74.4% (inactive).
The figure for `O=C(/C=C\Nc1ccccc1Br)c1ccc2c(c1)OCO2` is 59.6% (active).
As for `C/C(=N\NC(=O)c1ccccn1)c1ccc(C(=O)O)s1`, the inhibition was 6.8% (inactive).
Consider `C=CCOc1ccc2ccccc2c1CNCCCN1CCOCC1`, for which the inhibition was 10% (inactive).
The figure for `Clc1ccccc1-c1nn2c(-c3ccncc3)nnc2s1` is 64.5% (inactive).
As to `Cc1cc(O)c(C(=O)/C=C/c2ccccc2)c(=O)o1`, the inhibition is 0.7% (inactive).
The figure for `COc1cc(O)c(C(CCN2CCOCC2)c2ccc(N(C)C)cc2)c(OC)c1` (stereo not given) is 4.8% (inactive).
With `COc1ccc(/C=C/C(=O)Nc2cc(C)nn2-c2nc3ccccc3[nH]2)cc1`, the inhibition was 17.4% (inactive).
In the case of `COc1ccc(NC(=O)CCNS(=O)(=O)c2cccc3nsnc23)cc1` it was -14.3% (inactive); in that of `CN(C)/C=C(\C=N\OCc1ccc(Cl)cc1Cl)C(=O)Nc1ccc(Cl)c(Cl)c1`, 95.7% (active).
The figure for `O=C(NCc1ccncc1)C(=O)Nc1nc(C23CC4CC(CC(C4)C2)C3)cs1` is -11.3% (inactive).
In the case of `Cc1cc(NC(=O)CSc2cn(CCNC(=O)c3ccccc3)c3ccccc23)no1` it was 11.3% (inactive); in that of `O=C(Nc1cccc([N+](=O)[O-])c1)C12CC3CC(C1)CC(n1cnc([N+](=O)[O-])n1)(C3)C2`, 92.1% (active).
As to `CCOc1ccc(C(=O)NC(=S)N(Cc2ccccc2)Cc2ccccc2)cc1`, the inhibition is 51.4% (inactive).
The figure for `Cn1cc(CNCc2cn[nH]c2-c2ccc(F)cc2)c(-c2ccc3c(c2)OCCO3)n1` is -22.2% (inactive); for `O=C(NCCNC(=O)c1ccco1)c1ccco1` it is 5% (inactive); for `Cc1ccc(-c2ccc(/C=C3\C(=O)ON=C3c3ccccc3)o2)c([N+](=O)[O-])c1` it is 70.5% (active).
In the case of `CC(=O)N1c2ccccc2C2(C)C(C1(C)C)C2(Cl)Cl` (stereo not given) it was 60.4% (active); in that of `Cc1cc(C(F)(F)F)c(C#N)c(SCC(=O)Nc2nc3ccccc3s2)n1`, -5.2% (inactive).
In the case of `CN1CCCN(C(=O)c2ccc(Cl)s2)CC1` it was -15% (inactive).
On to `Cc1ccc(-c2nc3cnccn3c2Nc2c(C)cccc2C)o1`, for which the inhibition is 71% (active).
The figure for `Cc1ccc(C(=O)n2c3ccccc3c3ccccc32)cc1` is 7.1% (inactive).
The figure for `CN(C)c1ccc(/C=C/c2nc3ccccc3s2)cc1` is -3.1% (inactive).
The figure for `CCN(CC)C(=S)SCC(=O)c1ccccc1` is -25.7% (inactive); for `CCCN(CCC)C(=O)c1c(NC(=O)CC)sc2c1CCCCC2` it is 50.3% (active).
For `CC1(C)CC(=O)/C(=C(\O)CCCN2C(=O)c3ccccc3C2=O)C(=NCCO)C1`, the inhibition was -17.2% (inactive).
The figure for `Cc1cccc(C)c1NS(=O)(=O)c1ccc2c(c1)C(=O)c1ccccc1C2=O` is -19.6% (inactive); for `O=S(=O)(c1ccccc1)N1CCC2(CC1)OCCO2` it is -41.5% (inactive); for `CC1(C)CC(=O)c2cc(N=C/C(C(=O)c3ccccc3)=C(\O)c3ccccc3)c(=O)oc2C1` it is -21.7% (inactive).
The figure for `COc1ccc(C=O)cc1Cn1ccnc1` is -23% (inactive); for `NC(=O)CSc1nnc(CNc2cccc(Cl)c2)n1CCc1ccccc1` it is -6.6% (inactive); for `O=C(Sc1nnc(-c2ccccc2)o1)N1c2ccccc2Sc2ccccc21` it is -37.4% (inactive).
In the case of `Cc1[nH]n(-c2ccccc2)c(=O)c1C(=O)c1ccccc1` it was -3.5% (inactive); in that of `CCCCCNC(=O)C(=O)C1C(=O)Nc2ccccc21` (stereo not given), 0.6% (inactive); in that of `O=C(Nc1ccc(NS(=O)(=O)c2ccccc2)cc1)c1cccnc1`, -23.8% (inactive).
On to `O=S1(=O)CCC(S(=O)(=O)N2CCCCCC2)C1` (stereo not given), for which the inhibition is 98.1% (active).
In the case of `COC(=O)c1ccc2nc(C)c(C)nc2c1` it was -2.5% (inactive).
In the case of `Cc1ccc(S(=O)(=O)Nc2ccccc2N2CCOCC2)cc1` it was -11.5% (inactive); in that of `Cc1nn(-c2ccc(Cl)c(Cl)c2)c(C)c1C(=O)O`, -17.4% (inactive); in that of `CCN(CC)c1ncnnc1-c1ccccc1`, -22.1% (inactive).
As to `COc1cc(CNc2ccc(C(=O)O)cc2)cc(Br)c1OCC(=O)NC(C)(C)C`, the inhibition is -27.4% (inactive).
In the case of `Cc1onc(-c2ccccc2)c1C(=O)c1c[nH]c(C(=O)NCCCN2CCOCC2)c1` it was -7.9% (inactive); in that of `O=C(c1ccc(S(=O)(=O)Cc2cc(F)ccc2F)c([N+](=O)[O-])c1)N1CCCC1`, 5% (inactive); in that of `CCn1c(SCC(=O)Nc2nc(-c3ccccc3)cs2)nnc1-c1ccccc1O`, 12.7% (inactive).
Consider `CCC(=O)Nc1nc2nc(C)cc(=O)n2[nH]1`, for which the inhibition was 57.1% (active).
Consider `Oc1c(Br)cc(Br)cc1C=Nc1cccnc1`, for which the inhibition is 67.4% (active).
In the case of `Cc1ccc(C(=O)NC2CCc3ccccc3C2=O)cc1` (stereo not given) it was -47.4% (inactive); in that of `COc1cccc2c1C(CO)N1C(C#N)C3CC(C(=O)O)C(C1C2)N3C` (stereo not given), 102% (active).
`CN(C(=O)CC1C(=O)NCCN1Cc1cccc(F)c1F)C1CCOCC1` (stereo not given): the inhibition is -24.4% (inactive).
The figure for `Cc1ccc(S(=O)(=O)N2CCOC23CCN(C(=O)c2ccc(Cl)cc2Cl)CC3)cc1` is -26.1% (inactive).
For the compound `O=C(NCc1ccco1)C(Cc1ccccc1)N1C(=O)C2C3C=CC(C3)C2C1=O` (stereo not given), the inhibition was 1.7% (inactive).
The figure for `COc1ccc(-c2nc(CSCC(=O)NC3CCN(Cc4ccccc4)CC3)c(C)o2)cc1OC` is -11.6% (inactive).
As to `N#C/C(=C\c1cccc([N+](=O)[O-])c1)c1nnc2n1CCCCC2`, the inhibition is 9% (inactive).
The figure for `Cc1ccc(NC(=O)C(=O)NCc2ccccn2)cc1` is -47.6% (inactive); for `CC(C)C1Cc2c(sc3[nH]c(=S)n(Cc4ccccc4)c(=O)c23)CO1` (stereo not given) it is 92.4% (active); for `c1ccc(Sc2cccc3ccccc23)c(CNC2=NCCN2)c1` it is -31.1% (inactive).
With `CCN1C(=NCC(C)C)N[C@@H](c2cccc(C(F)(F)F)c2)C(C(=O)OC)=C1C`, the inhibition was -18.8% (inactive).
The figure for `CN1C(=O)Cc2cc(S(=O)(=O)NCCc3ccc(Cl)cc3)ccc21` is -20.9% (inactive); for `Cc1[nH]n(-c2cccc(Cl)c2)c(=O)c1-c1ccccc1` it is -18% (inactive); for `Cc1ccc(-n2nc(-c3ccccc3)cc2Nc2ccccc2N)cc1` it is -9.6% (inactive).
The figure for `CC(C)c1cccc(C(C)C)c1NC(=O)CN1CCCC1` is -21.2% (inactive); for `O=C1CCCCC(=O)N(c2ccccc2)c2ccccc21` it is 7.2% (inactive); for `O=C1c2ccccc2NC(c2cccs2)N1NS(=O)(=O)c1ccccc1` (stereo not given) it is -22.6% (inactive).
In the case of `Cc1ccc2c(c1)c(=O)c1c3n2CCN(C(=O)CCl)C3CC1` (stereo not given) it was 105% (active); in that of `CC(=O)n1cc(N(C(=O)CCl)c2ccc([N+](=O)[O-])cc2)c2ccccc21`, 38.7% (active).

The values above are taken from PubChem BioAssay AID1578 (Sanford-Burnham Center for Chemical Genomics, 2009).
